Molecules are shown by their SMILES. Among all 69,000 compounds or so, about 8,600 (12%) showed an effect of 50% or more. The sample as a whole holds a higher share of strong results than the screen did.

This test deals with Plasmodium berghei. As to the kind of experiment: Screen against P. berghei liver stage (PbLuc), transformed with Luciferase, at 10uM. The format is functional, HepG2. The settings on record: tested at 10 uM.
As for `Cn1cc(C2COC3(CCN(C(=O)c4cccc(O)c4)CC3)C2)cn1` (centres undefined), the INHIBITION is recorded as 32.2%. Next, `Cc1nc(CN2CCC(O)(c3ccccc3F)CC2)c2ccccn12`: 23.9%. Next, `COc1cc(COCC2CCN(Cc3cccnc3)CC2)cc(OC)c1`: 5.11%.

In the case of `CSCC(CCO)NC(=O)Nc1ccc(C)cc1C` (centres undefined), the INHIBITION is recorded as -7.53%. Next, `O=C(NCc1cc(=O)n2c(n1)CN(CC1CCOC1)CCC2)C1CC1` (centres undefined): 26.8%. Next, `CCN(CCO)Cc1cn(-c2cccc(F)c2)nc1-c1ccc(C)o1`: 25.7%; `CCn1ncc2c1C(COC)CN(Cc1ccco1)C2` (centres undefined): 39.2%. Next, `COCCCN1C(=O)CC[C@H]2CN(c3cc(C(N)=O)ccn3)CC[C@H]21`: 24.9%; `CCN1CCC2(CC1)CC(NCc1cccc(C)n1)c1ccccc1O2` (centres undefined): -4.88%; `Cc1ccc(-c2ccnc(N3CCC4(CCO4)CC3)n2)c(C)n1`: 36.5%. Turning to `CCOCCCC(=O)Nc1cc(C(N)=O)ccc1N1CCCCC1`, the INHIBITION was 72.1%.

For `COCCN1CCN(Cc2cnc(C)nc2)CC1`, the INHIBITION was -9.32%. Next, `c1csc(CN2CCCN(c3ccc(Cn4ccnc4)cn3)CC2)c1`: 52.6%. Next, `CC(C(=O)NCCN1CCOCC1)n1cncn1` (centres undefined): -2.33%; `Cc1noc([C@@]23CCO[C@@H]2CCN(C(=O)c2cc(C)c(C)s2)C3)n1`: 57.1%. `O=C(c1cnccn1)N(CCO)Cc1cc(Br)ccc1F`: the INHIBITION worked out at -7.81%.

For the compound `CN1CCC/C1=N\S(=O)(=O)c1ccc(NC(=O)CCc2cccs2)cc1`, the INHIBITION worked out at 27.4%. Next, `FC(F)Oc1ccccc1CNCc1cc(Br)c2c(c1)OCO2`: 58.6%; `CCOC(=O)C1CCN(C(=O)CN2CCCC2Cc2ccccc2)CC1` (centres undefined): -4.93%; `CC(Cn1ccnc1)NC(=O)N(C)Cc1ccc2c(c1)OCCO2` (centres undefined): 36.1%.

`Cc1n[nH]c2nc(-c3ccccc3O)cc(C(=O)O)c12`: the INHIBITION turned out to be 7.09%. Next, `COCC(=O)N1Cc2nccn2CC(COc2cccnc2)C1` (centres undefined): 29.3%; `CCN1CCN(c2ccc(C(=O)NCCOC)cc2F)CC1`: 76.7%. Next, `Cc1cnc(C(=O)N2CCCC(Cn3cc(C4CC4)nn3)C2)cn1` (centres undefined): -66.7%; `CN1CCN(C)C2(CCN(Cc3ccsc3)CC2)C1=O`: 5.04%; `O=C(NCCn1nc(-n2cncn2)ccc1=O)c1ccsc1`: 6.12%. Next, `Cc1cccc(NC(=O)C2CCc3ccccc3N2)c1` (centres undefined): -71.7%; `O=C(NCCCN1CCCCC1)c1ccc(-n2ccc3ccccc32)s1`: 84.5%; `Cc1nc(N(C)C)nc(NCCc2ccccn2)c1C`: -43.6%.

As for `O=C(O)C1(n2ccc(-c3ccco3)n2)CCN(Cc2cccs2)CC1`, the INHIBITION is given as 43.4%. Next, `Cc1nccn1CCN(C)c1cc(C(C)C)nc2ccnn12`: 51.3%.

In the case of `CC(C)NC(=O)[C@@H]1CN(Cc2ccc3c(c2)OCO3)C[C@H]2OCC[C@H]21`, the INHIBITION is 26.5%.

As for `Cc1cccc(S(=O)(=O)NCC2CCN(c3cnccn3)CC2)c1`, the INHIBITION turned out to be -87.6%. Next, `COc1ccccc1-c1csc(NC(=O)N2CCN(C)CC2C)n1` (centres undefined): -9.08%; `CN(CCCOc1ccccc1Cl)C(=O)CN1CCNC1=O`: 17%. Next, `Cc1nc(COC[C@@]23CCC[C@@H]2CN(Cc2nccs2)C3)cs1`: 42.6%; `Cc1ccc(CN(C)C(=O)C(C)n2ccnc2C(C)C)o1` (centres undefined): 33%; `CCCNc1ccc(C(=O)NCCc2ccc(Cl)cc2)cn1`: -71.5%. Next, `COc1cccc(OC)c1-c1ccnc2cc(CC(=O)NC3CC3)nn12`: 39.7%; `CCc1nc2n(n1)CC(NCc1cnn(-c3ccccc3)n1)CC2` (centres undefined): 10.9165%; `CC(CCN1CCOCC1)NC(=O)c1cccc(C(F)(F)F)c1F` (centres undefined): 35%.

Turning to `O=C(Cc1ccc2c(c1)OCCO2)NC1CCCCC1`, the INHIBITION is recorded as -53.2%. Next, `O=C(NC[C@H]1OC[C@@H](NC2COC2)[C@@H]1O)Nc1ccccc1`: 12.4%; `O=C(O)c1cc2c(nc1-c1ccncc1)CCN(C1CCOC1)CC2` (centres undefined): -28.2%; `CCSc1ncc(CN2CCC(O)(CN3CCOCC3)C(C)(C)C2)cn1` (centres undefined): 81%. Next, `CCc1nc(N2CCC3(CC2)CC(=O)N(Cc2ccc(Cl)cc2)C3)no1`: -88.1%; `Cc1cnc(CN2CCOC(Cn3nc(C)cc3C)C2)cn1` (centres undefined): 32.9%; `CC(C)CNC(=O)CNc1c(NCc2ccccn2)c(=O)c1=O`: -8.8%. Next, `CNC(=O)[C@@H](CC(C)C)N1CCC[C@H]1C(=O)N(C)Cc1ccccc1`: 25.3%; `CCN(C(=O)COC)C(c1ccc(Cl)cc1)c1ccccn1` (centres undefined): 44.9%. Regarding `CCC(C)N(Cc1sccc1C)C(=O)c1ccc2cccnc2n1` (centres undefined), the INHIBITION is listed as 11.2%. Next, `CN1CCc2[nH]nc(C(=O)N3CCCC4(CC3)CNC(=O)O4)c2C1` (centres undefined): 46.1%; `Cc1ccc(CNC(=O)CN2CCOC(Cn3cncn3)C2)s1` (centres undefined): 5.03%. As for `O=S(=O)(c1ccccc1)N1C[C@@H]2COC[C@]2(COCC2CC2)C1`, the INHIBITION was 44.2%. Regarding `CSCC(=O)N1C[C@@H](C)[C@](O)(C(C)C)C1`, the INHIBITION is on record as 5.23%. In the case of `CC(=O)NCC(=O)N1CCN(CC2CC2)c2ncccc2C1`, the INHIBITION was 27.9%. Next, `CC(C)(C)c1nc(CN2CCC(N3CCCCC3)CC2)no1`: 56.3%; `CC(O)c1cn(Cc2ccc(Cl)cc2)nn1` (centres undefined): 24.7%. Next, `Cc1nn(C)c(Oc2cccc(F)c2)c1NC(=O)C1CCOCC1`: 62.9%. Next, `COCCC(=O)N1C[C@@H](c2ccc(F)c(F)c2)[C@@]2(CCCC(=O)N2)C1`: 17.4%; `O=C(c1cn(-c2cccc(Cl)c2F)nn1)N1CCCSCC1`: -134%. `O=C1NCCN1C1CCN(CC(O)c2ccccc2F)CC1` (centres undefined): the INHIBITION is on record as 0.45%. As to `Cc1nn(C)c(C)c1-c1nccnc1CC1CCNCC1`, the INHIBITION is -17.9%. In the case of `COc1cccc(-n2cc(-c3ccnc(N[C@@H](CO)C(C)C)n3)cn2)c1`, the INHIBITION is recorded as -95.7%.

As for `COc1ccc(-c2nnc(CNCCn3cccn3)o2)cc1`, the INHIBITION stood at 23.5%. Next, `COc1ccc(COCC(O)CN2CCC(c3ccn[nH]3)CC2)cc1` (centres undefined): 44.1%; `Cn1nc(C2CCCN(Cc3cc(F)ccc3F)C2)c2nccnc21` (centres undefined): 40%. Next, `CC(C)CSCCN1CCCN(S(C)(=O)=O)CC1`: 75.6%. Next, `CC(=O)Nc1nc(C(=O)N2CCCC(c3cc(C)[nH]n3)C2)cs1` (centres undefined): 22.3%; `CCc1nc(CN2CCCN(C(=O)C(CC)OC)CC2)cs1` (centres undefined): -4.94%.

With `CS(=O)(=O)c1ccc(NCc2ccc(F)cc2)cn1`, the INHIBITION amounted to -32.7%. Next, `CCCC(=O)N(C)c1cccc2ncccc12`: 77.8%; `COc1ccc(CN2CCC3(CC2)CCN(CC(=O)N(C)C)C3=O)cc1`: -8.51%; `CC(=O)N1CCC(c2cncc(Cl)n2)CC1`: 1.62%. Next, `COc1ccc(F)c(CN(CCCn2ccnc2)Cc2ccc(C)s2)c1`: 86.9%.

Consider `Cc1cc(-c2ccc(=O)n(C3CCN(C(=O)C4CC4)CC3)n2)c(C)o1`, for which the INHIBITION came out at 23%. With `COc1cc(OCC(=O)NCCc2ccccc2)cc(OC)c1OC`, the INHIBITION was found to be -13.2%. Next, `COCCN1CCC(CNC(=O)C2(c3cccc(Cl)c3)CC2)C1` (centres undefined): 30.6%; `CC(Sc1nncn1C)C(=O)NCCCOc1ccc(F)cc1` (centres undefined): 51.7%.

(Values after ChEMBL document CHEMBL4513216, “Probing the Open Global Health Chemical Diversity Library for Multistage-Active Starting Points for Next-Generation Antimalarials” (ACS Infect Dis, 2020).)
